The results in this text go back to PubChem BioAssay (NCATS).

Results filed as inconclusive are left out. Unmarked numbers belong to inactive results. Calls of active or inactive are those of the source. The call rests on the fitted dose curve; in most records, active means well fitted curve in the direction sought with a large enough effect; inconclusive means small, poorly fitted or top-dose-only effect, or another doubt; inactive means no such curve, though single readings can be large; an effect the other way counts as inactive or inconclusive.

Assay [1] in a line: Quantitative High-Throughput drug screen in 47 multiple myeloma cell lines against the NCATS MIPE library collection: KMS20_JCRB cell viability assay (AID 1918973). Further: nearly all actives have a fitted effect of over 45% in size. The essentials:
(§1)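 Viability readout: CellTiter-Glo luminescence following 5 min room-temperature incubation with reagent. Prior exposure: 48 h, 37C, humidified 5% CO2, 500 cells per well.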

The nature of assay [2]: Quantitative High-Throughput drug screen in 47 multiple myeloma cell lines against the NCATS MIPE library collection: KMS26_JCRB cell viability assay (AID 1918975). Further: nearly all actives have a fitted effect of over 45% in size. The essentials:
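Myeloma cells (500 per well) were exposed to MIPE 4.0 compounds by pin transfer and incubated 48 hours at 37C, 5% CO2. Viability was read as ATP by CellTiter-Glo luminescence, normalised to DMSO (100%) and media-only (0%) wells.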

Assay [3] in a line: Quantitative High-Throughput drug screen in 47 multiple myeloma cell lines against the NCATS MIPE library collection: MMM1_PLB cell viability assay (AID 1918976). Further: nearly all actives have a fitted effect of over 35% in size. Put shortly:
(§2)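 Inhibition of viability over 48 h was scored by ATP content (CellTiter-Glo) in 500-cell wells. Zero and full viability were defined by media-only and DMSO-only wells.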

A short description of assay [4]: Quantitative High-Throughput drug screen in 47 multiple myeloma cell lines against the NCATS MIPE library collection: MOLP8_DSMZ cell viability assay (AID 1918977). Further: nearly all actives have a fitted effect of over 45% in size. Put shortly:
as §2

Assay [5] is described as follows: Quantitative High-Throughput drug screen in 47 multiple myeloma cell lines against the NCATS MIPE library collection: NCIH929_DSMZ cell viability assay (AID 1918978). Further: nearly all actives have a fitted effect of over 35% in size. Put shortly:
as §2

Assay [6] is described as follows: Quantitative High-Throughput drug screen in 47 multiple myeloma cell lines against the NCATS MIPE library collection: MM1S_ATCC cell viability assay (AID 1918980). Further: nearly all actives have a fitted effect of over 45% in size. The essentials: as §2
Assay [7] in a line: Quantitative High-Throughput drug screen in 47 multiple myeloma cell lines against the NCATS MIPE library collection: MM1R_ATCC cell viability assay (AID 1918981). Further: nearly all actives have a fitted effect of over 35% in size. Put shortly: as §2
Assay [8] is described as follows: Quantitative High-Throughput drug screen in 47 multiple myeloma cell lines against the NCATS MIPE library collection: KMS28PE_JCRB cell viability assay (AID 1918983). Further: nearly all actives have a fitted effect of over 35% in size. The essentials:
as §2

Assay [9] in a line: Quantitative High-Throughput drug screen in 47 multiple myeloma cell lines against the NCATS MIPE library collection: L363_DSMZ cell viability assay (AID 1918984). Further: nearly all actives have a fitted effect of over 40% in size. Particulars: L363 myeloma viability, CellTiter-Glo ATP luminescence, 48 h; viability (% of control): at 45.8 µM (top of the series). Put shortly: as §2
Assay [10] is described as follows: Quantitative High-Throughput drug screen in 47 multiple myeloma cell lines against the NCATS MIPE library collection: KMS34_JCRB cell viability assay (AID 1918985). Further: nearly all actives have a fitted effect of over 40% in size. The essentials:
as §2

Assay [11] is described as follows: Quantitative High-Throughput drug screen in 47 multiple myeloma cell lines against the NCATS MIPE library collection: OCIMY7_PLB cell viability assay (AID 1918987). Further: nearly all actives have a fitted effect of over 65% in size. Particulars: OCI-MY7 myeloma viability, CellTiter-Glo ATP, 48 h; viability (% of DMSO): at 45.8 µM (top of the series). Put shortly:
as §2
(In general: Cellular ATP, detected with luciferase, serves as a proxy for viable cell number.)

Assay [12] can be described thus: Quantitative High-Throughput drug screen in 47 multiple myeloma cell lines against the NCATS MIPE library collection: OCIMY5_PLB cell viability assay (AID 1918988). Further: nearly all actives have a fitted effect of over 65% in size. Put shortly: as §2
The nature of assay [13]: Quantitative High-Throughput drug screen in 47 multiple myeloma cell lines against the NCATS MIPE library collection: OPM1_PLB cell viability assay (AID 1918989). Further: nearly all actives have a fitted effect of over 40% in size. The essentials: as §2
Assay [14] is described as follows: Quantitative High-Throughput drug screen in 47 multiple myeloma cell lines against the NCATS MIPE library collection: XG6_PLB cell viability assay (AID 1919865). Further: nearly all actives have a fitted effect of over 40% in size. The essentials: as §2
Assay [15] is described as follows: Quantitative High-Throughput drug screen in 47 multiple myeloma cell lines against the NCATS MIPE library collection: XG1_PLB cell viability assay (AID 1919866). Further: nearly all actives have a fitted effect of over 35% in size. The essentials: as §2
Assay [16] can be described thus: Quantitative High-Throughput drug screen in 47 multiple myeloma cell lines against the NCATS MIPE library collection: KMS21BM_JCRB cell viability assay (AID 1918974). Particulars: ATP luminescence, 48 h; viability: at 45.8 µM (top of the series). The essentials: as §1
The nature of assay [17]: Quantitative High-Throughput drug screen in 47 multiple myeloma cell lines against the NCATS MIPE library collection: OCIMY1_PLB cell viability assay (AID 1918979). Further: nearly all actives have a fitted effect of over 35% in size. Put shortly: as §2
Assay [18] can be described thus: Quantitative High-Throughput drug screen in 47 multiple myeloma cell lines against the NCATS MIPE library collection: LP1_DSMZ cell viability assay (AID 1918982). Further: nearly all actives have a fitted effect of over 35% in size. The essentials: as §2
Assay [19] is described as follows: Quantitative High-Throughput drug screen in 47 multiple myeloma cell lines against the NCATS MIPE library collection: SKMM1_PLB cell viability assay (AID 1919863). Further: nearly all actives have a fitted effect of over 35% in size. The settings on record: SKMM1 myeloma viability, CellTiter-Glo ATP, 48 h; viability: active compounds read low. Put shortly: as §2
Assay [20] is described as follows: Quantitative High-Throughput drug screen in 47 multiple myeloma cell lines against the NCATS MIPE library collection: U266_ATCC cell viability assay (AID 1919864). Further: nearly all actives have a fitted effect of over 35% in size. Put shortly: as §2
Potency means the concentration at half of the fitted maximal effect.

As to `O=C(c1ccc(C=Cc2n[nH]c3ccccc23)cc1)N1CCNCC1`, the Potency in assay [1] is 1.87 µM (active); in [2], 16.6 µM (active); in assay [3] it was 5.26 µM (active); in [4], 16.6 µM (active); in assay [5], 2.35 µM (active); in [6], 16.6 µM (active). For the same molecule, the Potency in assay [7] was 13.2 µM (active); in assay [8], 6.62 µM (active); in assay [9], 3.72 µM (active); in [10], 10.5 µM (active); in assay [11] it was 0.662 µM (active); in [12] it was 14.8 µM (active). Besides, the Potency in assay [13] was 2.64 µM (active); in assay [14], 14.8 µM (active); in assay [15] it was 0.833 µM (active).
Regarding `CCC(C)SSc1ncc[nH]1` (stereo unspecified), the Potency in assay [1] was 5.26 µM (active); in assay [16] it was 8.33 µM (active); in assay [2], 3.72 µM (active); in assay [3] it was 7.43 µM (active); in assay [4], 4.18 µM (active); in [5] it was 3.72 µM (active). In addition, the Potency in [17] was 8.33 µM (active); in [7], 5.26 µM (active); in [18], 8.33 µM (active); in assay [8], 11.8 µM (active); in assay [9], 2.96 µM (active); in assay [10] it was 4.18 µM (active). Further, the Potency was 5.26 µM (active) in [12]; 3.72 µM (active) in assay [13]; 11.8 µM (active) in [19]; 4.69 µM (active) in assay [20]; 7.43 µM (active) in [14]; 5.26 µM (active) in assay [15].
Turning to `N#CC(c1ccc(Cl)cc1)c1c(Cl)cc(-n2ncc(=O)[nH]c2=O)cc1Cl` (stereo unspecified), the Potency in assay [1] is 3.72 µM (active); in assay [16] it was 0.235 µM (active); in [5] it was 18.7 µM (active); in assay [6] it was 20.9 µM (active); in assay [7] it was 2.64 µM (active); in assay [9] it was 16.6 µM (active). The Potency is 4.69 µM (active) in assay [11], 5.9 µM (active) in assay [13], 14.8 µM (active) in [14] and 18.7 µM (active) in assay [15]. For the same molecule, the Potency result in assay [2], in assay [4], in [17] and in assay [8] was “inactive” each time.
Turning to `Cc1cccc(Nc2nc(N[C@@H]3CCCC[C@H]3N)ncc2C(N)=O)c1`, the Potency was 4.69 µM (active) in [1]; 20.9 µM (active) in assay [2]; 20.9 µM (active) in [3]; 14.8 µM (active) in assay [4]; 6.62 µM (active) in [5]; 26.4 µM (active) in [17]. Besides, the Potency in assay [7] was 26.4 µM (active); in [18] it was 18.7 µM (active); in [11], 6.62 µM (active); in [13], 16.6 µM (active); in assay [19] it was 23.5 µM (active); in [14], 0.743 µM (active).
In the case of `CC[C@H](NC(=O)[C@H](C)NC)C(=O)N1C[C@@H](O)C[C@H]1Cc1c(-c2[nH]c3cc(F)ccc3c2C[C@H]2C[C@H](O)CN2C(=O)[C@H](CC)NC(=O)[C@H](C)NC)[nH]c2cc(F)ccc12`, the Potency in [1] is 4.69 µM (active); in [16], 0.526 µM (active); in [5], 20.9 µM (active); in [6], 3.32 µM (active); in assay [7], 0.418 µM (active); in assay [18], 20.9 µM (active). In addition, the values for the Potency in assay [11], in assay [14] and in assay [15] were 1.87 µM (active), 4.18 µM (active) and 5.9 µM (active), respectively. Further, the Potency result in [4] and in assay [8] was “inactive” throughout.
As for `CCc1cccc(CC)c1NC(=O)N1Cc2[nH]nc(NC(=O)c3ccc(N4CCN(C)CC4)cc3)c2C1`, the Potency was 14.8 µM (active) in assay [1]; 3.72 µM (active) in [16]; 16.6 µM (active) in assay [4]; 16.6 µM (active) in assay [5]; 14.8 µM (active) in assay [7]; 14.8 µM (active) in assay [8]. Moreover, the Potency was 10.5 µM (active) in assay [11]; 1.66 µM (active) in [12]; 0.833 µM (active) in assay [13]; 2.64 µM (active) in assay [19]; 8.33 µM (active) in assay [14]; 0.935 µM (active) in assay [15]. Moreover, the Potency entry in [3] was “inactive”.
Consider `CN1CCC(COc2cnc(-c3cccc(Cn4nc(-c5cccc(C#N)c5)ccc4=O)c3)nc2)CC1`, for which the Potency in assay [1] is 0.526 µM (active); in [2], 0.235 µM (active); in assay [3] it was 0.059 µM (active); in assay [5], 0.0526 µM (active); in [6] it was 0.0743 µM (active); in assay [7], 18.7 µM (active). The Potency was 18.7 µM (active) in assay [18]; 0.059 µM (active) in assay [11]; 0.0469 µM (active) in assay [12]; 16.6 µM (active) in assay [13]; 20.9 µM (active) in assay [20]; 0.0332 µM (active) in assay [14]. In assay [15], the Potency is 0.332 µM (active). For the same molecule, the Potency result in assay [4], in [17] and in assay [8] was “inactive” throughout.
Regarding `CCC(=C(c1ccc(O)cc1)c1ccc(OCCNC)cc1)c1ccccc1`, the Potency is 5.9 µM (active) in [1]; 26.4 µM (active) in assay [2]; 20.9 µM (active) in assay [3]; 26.4 µM (active) in [4]; 14.8 µM (active) in assay [5]; 23.5 µM (active) in assay [17]. Besides, the Potency in assay [6] was 20.9 µM (active); in [7], 23.5 µM (active); in assay [10] it was 26.4 µM (active); in assay [11], 16.6 µM (active); in assay [12], 18.7 µM (active); in assay [13], 18.7 µM (active). Further, the Potency was 20.9 µM (active) in [19], 29.6 µM (active) in assay [20], 6.62 µM (active) in assay [14] and 11.8 µM (active) in assay [15].
`Cc1cnc(Nc2cccc(CN3CCOCC3)c2)nc1Nc1cccc(S(=O)(=O)NC(C)(C)C)c1`: the Potency is 2.96 µM (active) in assay [1]; 18.7 µM (active) in assay [2]; 18.7 µM (active) in assay [3]; 2.96 µM (active) in [4]; 1.87 µM (active) in assay [5]; 10.5 µM (active) in [7]. For the same molecule, the Potency in [18] was 14.8 µM (active); in assay [8], 14.8 µM (active); in assay [9] it was 5.26 µM (active); in assay [10], 3.32 µM (active); in assay [11], 1.05 µM (active); in [12], 3.72 µM (active). Further, the Potency was 1.48 µM (active) in assay [13], 7.43 µM (active) in assay [19], 1.18 µM (active) in assay [14] and 1.05 µM (active) in assay [15]. The Potency entry in assay [20] is “inactive”.
Take `Cc1nc(NC(=O)N2CCC[C@@H]2C(N)=O)sc1-c1csc(C(C)(C)C)n1`: the Potency in assay [1] was 2.64 µM (active); in assay [2] it was 1.18 µM (active); in [3] it was 0.935 µM (active); in assay [4], 0.166 µM (active); in [5] it was 0.833 µM (active); in assay [6] it was 6.62 µM (active). The Potency in assay [7] was 5.9 µM (active); in assay [8], 3.72 µM (active); in assay [9] it was 0.833 µM (active); in [12], 14.8 µM (active); in assay [13], 14.8 µM (active); in [20], 9.35 µM (active). The figures for the Potency in [14] and in [15] were 4.69 µM (active) and 3.32 µM (active), respectively.
